Where a name gives a salt, the structure may show the parent alone. A number with no mark means an inactive call.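 Rule for the calls: for the amine columns active = adjusted P below 0.05 in both replicates with a change the same way and a mean fold change under 0.8 or over 1.25; inactive = the rest.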

In the assay the test system is Klebsiella aerogenes DSM 30053. Briefly: fold change of Cadaverine concentration vs plate DMSO controls (fold change (ratio)); higher = more amine produced, active = hit call of the paper (significant change in both replicates, either direction). The settings on record: 20 µM; incubation time: 27 h, anaerobic, 37 °C. The procedure, abridged: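 Anaerobic mGAM cultures of four gut bacterial strains were grown at 37 °C for 27 h in 80 µL wells, starting at OD 0.1 before 1:1 dilution. Compounds were at 20 µM final (sweeteners 50 µM). Whole cultures were extracted with cold acetonitrile/methanol containing 0.1% formic acid and centrifuged. Amines were quantified by LC–triple-quadrupole MS (dynamic MRM) against external calibration curves and drift-corrected within batch. Each value is the fold change versus plate DMSO controls, averaged over 2 biological replicates.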
For the compound `CCCC(C)(COC(N)=O)COC(=O)NC(C)C` (stereo not drawn) [Carisoprodol], the “fold change of Cadaverine concentration” value is 1.

With `CCC1(c2cccc(O)c2)CCCCN(C)C1` (stereo not drawn) [Meptazinol hydrochloride], the “fold change of Cadaverine concentration” value was 1.01. On to `CC(C)(C)NCC(O)c1ccccc1Cl` (stereo not drawn) [Tulobuterol hydrochloride], for which the “fold change of Cadaverine concentration” value is 0.99. For the compound `C[C@]12CCC(=O)C(O)=C1CC[C@@H]1[C@@H]2CC[C@]2(C)C(=O)CC[C@@H]12` [Formestane], the “fold change of Cadaverine concentration” value is 0.981. With `C=C(C)[C@@H]1[C@H]2OC(=O)[C@@H]1[C@]1(O)C[C@H]3O[C@]34C(=O)O[C@H]2[C@]14C` [Picrotoxinin], the “fold change of Cadaverine concentration” value was 0.987. In the case of `CCOc1cc(Oc2ccc(C(F)(F)F)cc2Cl)ccc1[N+](=O)[O-]` it was 1.08; in that of `O=C(O)C(F)(F)C(F)(F)C(F)(F)C(F)(F)C(F)(F)C(F)(F)C(F)(F)C(F)(F)C(F)(F)F` [PFDeA (Perfluorodecanoic acid)], 1; in that of `CC[C@@H](CO)NC(=O)[C@@H]1C=C2c3cccc4[nH]cc(c34)C[C@H]2N(C)C1` [Methylergometrine maleate], 1.

In the case of `O=C(O)C(F)(F)C(F)(F)C(F)(F)C(F)(F)C(F)(F)C(F)(F)C(F)(F)F` [PFOA (Perfluorooctanoic acid)], the “fold change of Cadaverine concentration” value is 0.992. As to `COc1ccc2c(c1)[C@]13CCCC[C@@H]1[C@H](C2)N(C)CC3` [Dextromethorphan hydrobromide monohydrate], the “fold change of Cadaverine concentration” value was 1.02. Take `CCOP(=S)(OCC)Oc1cc(C)nc(C(C)C)n1`: the “fold change of Cadaverine concentration” value was 1. As for `CC(=O)NC1CCSC1=O` (stereo not drawn) [Citiolone], the “fold change of Cadaverine concentration” value was 1.06. In the case of `CCCCN(CCCC)N=O` [DBNA (N-nitrosodibutylamine)] it was 1.01; in that of `CC[C@H](C)[C@H]1O[C@]2(C=C[C@@H]1C)C[C@@H]1C[C@@H](C/C=C(\C)[C@@H](O[C@H]3C[C@H](OC)[C@@H](O[C@H]4C[C@H](OC)[C@@H](O)[C@H](C)O4)[C@H](C)O3)[C@@H](C)/C=C/C=C3\CO[C@@H]4[C@H](O)C(C)=C[C@@H](C(=O)O1)[C@]34O)O2.CO[C@H]1C[C@H](O[C@H]2[C@H](C)O[C@@H](O[C@@H]3/C(C)=C/C[C@@H]4C[C@@H](C[C@]5(C=C[C@H](C)[C@@H](C(C)C)O5)O4)OC(=O)[C@@H]4C=C(C)[C@@H](O)[C@H]5OC/C(=C\C=C\[C@@H]3C)[C@]54O)C[C@@H]2OC)O[C@@H](C)[C@@H]1O`, 0.996; in that of `C=CCC1(CC(C)C)C(=O)NC(=O)NC1=O` [Butalbital], 0.997. For `NCC(CC(=O)O)c1ccc(Cl)cc1` (stereo not drawn) [Baclofen], the “fold change of Cadaverine concentration” value was 1.03.

For the compound `N#Cc1cc(Br)c(O)c(Br)c1`, the “fold change of Cadaverine concentration” value was 0.978. In the case of `N#CC(CCc1ccc(Cl)cc1)(Cn1cncn1)c1ccccc1` (stereo not drawn) it was 0.478; in that of `CN(C)C(=O)Oc1ccc[n+](C)c1` [Pyridostigmine iodide], 1.03; in that of `CC(C)C[C@H](CN)CC(=O)O` [Pregabalin], 0.982. On to `Clc1ccc(C(OCCN2CCCCC2)c2ccccc2)cc1` (stereo not drawn) [Cloperastine hydrochloride], for which the “fold change of Cadaverine concentration” value is 1.03.

As to `O=[N+]([O-])c1ccc2ccc3cccc4ccc1c2c34` [1-Nitropyrene], the “fold change of Cadaverine concentration” value is 1.01. The result for `COCC(=O)N(c1c(C)cccc1C)C(C)C(=O)OC` (stereo not drawn) reads 1.01; that for `CCCN1C[C@H](CSC)C[C@@H]2c3cccc4[nH]cc(c34)C[C@H]21` [Pergolide mesylate], 1.01; that for `COc1cc(OC)nc(NC(=O)NS(=O)(=O)c2ncccc2C(=O)N(C)C)n1`, 1.01. For `CNC(C)(C)Cc1ccccc1` [Mephentermine hemisulfate], the “fold change of Cadaverine concentration” value was 1.01.

As to `CC1(C)C(C=C(Cl)Cl)C1C(=O)OC(C#N)c1ccc(F)c(Oc2ccccc2)c1` (mixture of isomers), the “fold change of Cadaverine concentration” value was 1.02. As for `CCC1(CC)C(=O)C=CNC1=O` [Pyrithyldione], the “fold change of Cadaverine concentration” value was 1.02. In the case of `COP(=S)(OC)Oc1nc(Cl)c(Cl)cc1Cl` it was 0.991. Turning to `Nc1nc(N)nc(NC2CC2)n1` [Cyromazine], the “fold change of Cadaverine concentration” value was 1.

Turning to `ClC1C(Cl)C(Cl)C(Cl)C(Cl)C1Cl` (stereo not drawn), the “fold change of Cadaverine concentration” value was 0.994. Consider `CCCN(CCC)C(=O)SCc1ccccc1`, for which the “fold change of Cadaverine concentration” value is 0.993. Turning to `Cc1ccccc1[N+](=O)[O-]` [2-Nitrotoluene], the “fold change of Cadaverine concentration” value was 0.993.
